Results taken from PubChem BioAssay (NCI).
The panel holds about 83,000 compounds, 20% with a hit somewhere; the sample as a whole holds those more often.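 The test compound was applied at a single concentration to cells in 96-well plates for 48 hours, and percent growth was recorded.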 A number with no mark means an inactive call. The source made the active and inactive calls. Rule for the calls: active = growth percent below 10; inactive = the rest.

What was measured:
Experiment in all cases: NCI-60 one-dose screen, 48 h (100 = growth as untreated, 0 = no growth, -100 = all killed)
Settings in all cases: 10 µM unless noted
BT-549 breast = tested on: BT-549 breast
MDA-MB-435 melanoma = tested on: MDA-MB-435 melanoma
SW-620 colon = tested on: SW-620 colon
MCF7 breast = tested on: MCF7 breast
HCT-116 colon = tested on: HCT-116 colon
HCC-2998 colon = tested on: HCC-2998 colon
KM12 colon = tested on: KM12 colon

SMILES	growth (BT-549 breast)	growth (MDA-MB-435 melanoma)	growth (SW-620 colon)	growth (MCF7 breast)	growth (HCT-116 colon)	growth (HCC-2998 colon)	growth (KM12 colon)
COc1ccc2[nH]c(=O)c(/C=C/C(=O)c3ccccc3OC)cc2c1	18.9%	-10% (active)	8.4% (active)	10%	16%	23.1%	4.37% (active)
CSc1nc(-c2ccc(F)cc2)c(C#N)c(N2CCOCC2)n1	95.3%	105%	97.5%	90.4%	96.6%	101%	101%
COc1cccc(C(=O)OCCn2nc3c4c(cccc42)C(=O)c2ccccc2-3)c1O	52.8%	6.92% (active)	20.9%	18.4%	29.6%	80.3%	29%
Nc1ccccc1NS(=O)(=O)c1ccc(Cl)cc1	101%	90.6%	99.3%	94%	97%	84.4%	100%
Cc1ccc2nc3nc4ccc[nH]c4cc3c2c1	93.2%	106%	108%	2.23% (active)	97.1%	63.7%	47.8%
CCN1CCC[C@H]1c1cc(O)c2c(c1OC)C[C@H]1C[C@H]3[C@H](N)C(=O)C(C(N)=O)=C(O)[C@@]3(O)C(=O)C1=C2O	-3.73% (active)	-4.48% (active)	1.96% (active)	0.852% (active)	-4.51% (active)	-6.34% (active)	5.97% (active)
CC(C)(C#N)c1cc(F)cc(C(=O)Nc2cc(Nc3ncccc3-c3ncnc4nc[nH]c34)ccc2F)c1	39.7%	48%	28.7%	58.1%	19.2%	27.3%	36%
CC(=O)c1ccc(NC(=O)CSc2nnc(-c3cc(-c4ccc(C)cc4)nc4ccccc34)o2)cc1	59.1%	80.9%	28.4%	26.6%	-7.47% (active)	102%	72%
Cc1c(Cl)cccc1NC(=O)c1sc2nc3c(cc2c1N)CCCCC3	48.7%	-0.269% (active)	25.3%	20.8%	32.3%	55.7%	24.7%
Cc1cc(C)c(NC(=O)c2sc3nc4c(cc3c2N)CCCCCC4)c(C)c1	53.6%	4.56% (active)	36.2%	24.3%	57.3%	84.7%	49%
COc1ccc2[nH]c3nc4cnccc4cc3c2c1	104%	109%	104%	82%	97.9%	117%	93.2%
Oc1ccc(CNNc2ccnc3c(O)cccc23)c2cccnc12	37.1%	38.1%	27.9%	11.2%	27.3%	35.7%	22.9%
Cc1[nH]c(N=Nc2ccccc2)nc1N=Nc1ccccc1	37.7%	37.1%	31.7%	15.3%	11.1%	26.3%	35.1%
Cc1nnc(/N=C2\NC(=O)/C(=C/c3ccsc3)S2)s1	94.6%	91.5%	98.8%	79%	83.6%	95.7%	84.7%
COc1ccc2nc3c(n2c1)C(=O)C(=O)c1ccccc1-3	-72.3% (active)	-91.8% (active)	-61.8% (active)	-53.1% (active)	-2.17% (active)	-13.5% (active)	23.1%
COC(=O)c1cc2c3c(cc(O)c2[nH]1)N(C(=O)C1Cc2cc(OC)c(OC)c(OC)c2N1)CC3CCl (configuration not stated)	-84.6% (active)	-14% (active)	-10.8% (active)	-5.51% (active)	-63.3% (active)	-73.2% (active)	-29.4% (active)
C=C1C(=O)O[C@H]2[C@H]1CC/C(C=Nc1c(N)cc(C(F)(F)F)cc1Br)=C\CC[C@@]1(C)O[C@@H]21	-22.6% (active)	4.47% (active)	-63.1% (active)	-2.09% (active)	-80.6% (active)	34.2%	30%
COc1ccc(-c2nc(C#N)c(NCC(c3ccco3)N3CCCC3)o2)cc1 (configuration not stated)	66.7%	-23.5% (active)	27.3%	19.6%	27%	67%	33.8%
O=C(Nc1ccccc1)NS(=O)(=O)c1c[nH]c(=S)[nH]c1=O	92.1%	108%	105%	100%	93.8%	114%	105%
COc1ccc(Nc2nc(SCC(C)C)nc(-c3ccc(F)cc3)c2C#N)cc1	75.5%	9.54% (active)	47.9%	29.1%	35.7%	92.8%	44.4%
C=C1C(=O)O[C@H]2[C@H]1CCC(/C=N/c1ncc(Br)cc1N)=C\CC[C@@]1(C)O[C@@H]21	1.35% (active)	22.6%	-62.7% (active)	-3.68% (active)	-52.6% (active)	62.2%	53.9%
COc1ccc(/C=C/C(=O)Nc2ncnc3nc[nH]c23)cc1	103%	91.1%	110%	78.9%	101%	111%	95.8%
COc1ccccc1N1CCN(CCCOc2ccc(C(=O)/C=C3/C(=O)Nc4ccccc43)cc2)CC1	68.1%	73%	70.6%	49.7%	34.4%	60.2%	59.4%
C#C[C@@]1(O)[C@@H](CO)O[C@@H](n2cc(-c3ccco3)c3c(N)ncnc32)[C@@H]1O	58.5%	66.4%	63.5%	13.9%	68%	56.4%	18.2%
O=[N+]([O-])c1cccc(CN(Cc2cccc([N+](=O)[O-])c2O)c2ccccc2)c1O	88.9%	91.4%	56.9%	84.8%	15.7%	67.1%	88.5%
CC(C)C1=C[C@@]23CC[C@H]4[C@](C)(COCCC#N)CCC[C@]4(C)[C@H]2C[C@@H]1[C@@H]1[C@H]3[C@@H](OCCC#N)CC[C@@H]1OCCC#N	39.4%	40.1%	47.4%	9.61% (active)	24.6%	44.4%	32.7%
